Source: PubChem (several laboratories)
aDG glyco act: alpha-DG glycosylation activation; Pro5-aDG cells, alpha-DG glycosylation AlphaScreen (IIH6); 0% Pro5, 100% B10-LARGE cell signal; actives 0.22% (n = 360,000); activation, % at 10 µM;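 active = activation of at least 8% versus controls, or a plate z-score of at least 8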;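 note: Pro5 are CHO cells carrying HIG-tagged alpha-DG that lacks glycosylation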
FAS-TE inh: FAS thioesterase (human) inhibition. P49327. recombinant FAS-TE, OMFH fluorogenic substrate, fluorescence endpoint. inhibition, % at 15 µM. actives 0.67% (n = 360,000). AID 602261;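 active = compounds whose normalised, plate-corrected inhibition of enzyme fluorescence in the single-dose primary screen is 50% or more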
Mot1-301 SUMO: SUMOylation pathway inhibition by Mot1-301 growth rescue; S. cerevisiae Mot1-301 growth rescue, ATP luminescence, 38.5C; percent above DMSO median, 100 means doubled; growth rescue, % at 18.8 µM; actives 1% (n = 320,000); AID 2716;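 active = every valid replicate shows activation above 250% relative to neutral control wells; inactive = the rest, any valid replicate at or below 250%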
Cardio protect: myocardial damage modulation in H9c2 cells. H9c2 cardiomyocytes, H2O2 injury protection, ATPLite, 2 h. protection from H2O2 cell death, % at 20 µM. actives 0.63% (n = 360,000). AID 588492;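 active = compounds giving at least 50% protection of heart cells from peroxide-induced death in the single-dose screen, raw or plate-pattern-corrected value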
MPTP block: permeability transition pore inhibition | isolated mouse mitochondria, Ca2+ swelling absorbance, 30 min | inhibition, % at 10 µM | actives 1.4% (n = 360,000) | AID 602449;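 active = inhibition of 50% or more, scaled per plate between neutral and stimulator controls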
Yeast superoxide: caloric restriction mimetics inhibiting age-related superoxide in yeast. S. cerevisiae aged cells, superoxide DHE fluorescence; stronger effect = lower value. superoxide response (% of plate mean), % at 10 µM. actives 0.18% (n = 330,000). AID 2690;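 active = superoxide response under a set limit, about three screen SD below normal, cut at about 65% in these data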;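 note: yeast aged for seven days with compound at 30 °C before DHE staining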
FAS-TE inh conf: FAS thioesterase (human) inhibition, confirmation; shares compounds with FAS-TE inh; recombinant FAS-TE, OMFH fluorogenic substrate, fluorescence; inhibition, % at 15 µM; actives 45% (n = 2,300); AID 624325;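 active = compounds inhibiting the enzyme by at least 50% at 15 µM in any one of the replicates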
Hits are given with their value; – = inactive; · = not tested or not shown. A selection: hits, their analogues and other compounds. The true share with any hit is near 3.8%.

SMILES | aDG glyco act | FAS-TE inh | Mot1-301 SUMO | Cardio protect | MPTP block | Yeast superoxide | FAS-TE inh conf
C=CCn1c(SCc2ccc(Br)cc2F)nc2cc(C(=O)O)ccc2c1=O | – | 61.7 | – | – | – | – | 65.0
CC(C)(C)c1ccc(COC(=O)CN2C(=O)NC3(CCCC3)C2=O)cc1 | – | 67.6 | – | – | – | – | 76.2
CCOC(=O)c1sc(N2C(=O)C(O)=C(C(=O)c3ccco3)C2c2ccc([N+](=O)[O-])cc2)nc1C (stereo not given) | – | 56 | – | – | – | – | 73
c1ccc(C2c3c(ccc4ccccc34)Oc3ncn4nc(-c5ccco5)nc4c32)cc1 (stereo not given) | – | 77.1 | – | – | – | – | –
O=C(NCc1ccccc1)/C(=C\c1cccc([N+](=O)[O-])c1)NC(=O)c1ccco1 | – | 68.0 | · | – | – | · | 76.2
O=C(c1ccccc1)N(C(=O)c1ccccc1)c1ncnc2c1C(c1ccccc1)c1c(ccc3ccccc13)O2 (stereo not given) | – | 62.2 | – | – | – | – | –
COc1ccc(CS(=O)(=O)c2nc(C)cc(C)c2S(C)(=O)=O)cc1 | – | – | – | – | – | – | ·
Cc1ccc(CNC(=O)CCc2cn(C)c3ccccc23)cc1 | – | – | – | – | – | – | ·
CCn1cc(C(=O)NCCc2ccc(Cl)cc2)c(=O)c2cc(S(=O)(=O)N(C)C)ccc21 | – | 74.6 | · | – | – | · | –
N#Cc1ccccc1NC(=O)CSc1n[nH]c(-c2ccco2)n1 | – | – | – | – | – | – | ·
O=C(CN1C(=O)NC2(CCCCCC2)C1=O)Nc1ccc(Cl)c([N+](=O)[O-])c1 | – | 58 | – | – | – | – | 70
O=C(c1ccc(-c2ccccc2)cc1)C1CCCN(C(=O)c2ccncc2)C1 (stereo not given) | – | – | – | – | – | – | ·
Cc1cc(C)c(NC(=O)CSCc2nc3sc(C)c(C)c3c(=O)[nH]2)c(Cl)c1 | – | – | – | – | – | – | ·
COc1ccccc1N1CCN(C(=O)c2ccc(Cn3c(=S)[nH]c4cc5c(cc4c3=O)OCO5)cc2)CC1 | – | 52.7 | – | – | – | – | –
CC(Oc1ccccc1)C(=O)N1CCC2(CC1)Oc1ccc(F)cc1C(=O)C21CC(c2ccccc2)=NO1 (stereo not given) | – | 61.5 | – | – | – | – | –
O=C(CN1C(=O)/C(=C/c2cccc(Br)c2)SC1=S)Nc1cccnc1 | – | – | – | – | – | – | ·
Cc1ccc(NC(=O)/C(=C\c2ccccc2)NC(=O)/C=C/c2ccccc2)cc1 | – | 72.7 | – | – | – | – | –
COc1ccc([N+](=O)[O-])cc1C(=O)Nc1ccc(Cc2ccncc2)cc1 | – | 60 | – | – | – | – | 54
Nc1nonc1-n1nnc(C(=O)N/N=C/c2ccc(OCc3ccccc3)cc2)c1CNc1ccccc1 | – | – | – | – | – | – | ·
O=C(Nc1ccc(F)cc1)c1nc(S(=O)(=O)Cc2ccccc2)ncc1Cl | – | 57 | – | – | – | – | 58
O=C(c1ccc(Cl)c([N+](=O)[O-])c1)N1CCN(S(=O)(=O)c2ccc(Cl)cc2)CC1 | – | 51 | – | – | – | – | 30
O=C1OCCN1C(=O)[C@H]1[C@H](c2ccccc2)C(c2ccc(F)cc2)=NN1c1ccc(Br)cc1 | – | 98.4 | · | – | – | – | –
COc1ccc(S(=O)(=O)N2CCCOC2CNC(=O)C(=O)NCc2ccccc2C)cc1 (stereo not given) | – | – | · | – | – | · | ·
O=C(COC(=O)CC1CC2CCC1C2)Nc1cc([N+](=O)[O-])ccc1F (stereo not given) | – | 80.0 | – | – | – | – | 87.4
Cc1ccccc1-n1c(=O)n(Cc2ccco2)c(=O)c2[nH]cnc21 | – | – | – | – | – | – | ·
SMILES | aDG glyco act | FAS-TE inh | Mot1-301 SUMO | Cardio protect | MPTP block | Yeast superoxide | FAS-TE inh conf
COc1ccc([N+](=O)[O-])cc1NC(=O)CSCc1ccccc1 | – | 62 | – | – | – | – | –
Fc1ccc(-c2csc(NC(=S)Nc3ccccc3)n2)cc1 | – | – | – | – | – | – | ·
Nn1cnc2scc(-c3ccc(Cl)cc3)c2c1=O | – | – | – | – | – | – | ·
Cc1cc2ccccn2c1C(=O)c1cccc([N+](=O)[O-])c1 | – | – | – | – | – | – | ·
O=[N+]([O-])c1ccc(Cl)c(S(=O)(=O)Nc2ccc(-c3ccc(N4CCCC4)nn3)cc2)c1 | – | 67 | – | – | – | – | 27
O=C(/C=C/c1cccs1)N1CCC2(CC1)Oc1ccc(Cl)cc1C(=O)C21CC(c2ccccc2)=NO1 (stereo not given) | – | 73.3 | – | – | – | – | –
COCc1cc(=O)n2c([nH]c3ccccc32)c1C#N | – | – | – | – | – | – | ·
O=C(NN1C(=O)c2ccccc2NC1c1ccc([N+](=O)[O-])o1)c1ccccc1 (stereo not given) | – | 52.2 | – | – | – | – | –
COc1ccc(NC(=O)N(C)C[C@@H]2OCc3cnnn3CCCC(=O)N([C@@H](C)CO)C[C@H]2C)c(OC)c1 | – | – | · | – | – | · | ·
O=[N+]([O-])c1ccc(O)c(/C=N/Nc2ncnc3c2cnn3-c2ccccc2)c1 | – | 56.3 | – | – | – | – | –
CC1(C)CC(=O)C=C(c2ccc(COC(=O)Cc3ccccc3)cc2)C1=O | – | 73 | · | – | – | · | –
CCOc1cccc(-c2nnc3sc(-c4ccco4)nn23)c1 | – | – | – | – | – | – | ·
COc1ccc2cc(/C(C)=N/NC(=O)c3cc(C)oc3C)ccc2c1 | – | – | · | – | – | · | ·
COc1cccc(CNC(=O)[C@@H]2CCCN2C(=O)[C@H]2CCCCN2S(=O)(=O)c2ccc(OC)c(C)c2)c1 | – | – | · | · | – | · | ·
Cc1ccc(S(=O)(=O)N2[C@@H](c3ccc(C(C)(C)C)cc3)C(C(=O)O)=CC[C@H]2c2ccc(Cl)c(Cl)c2)cc1 | – | 55 | · | – | – | – | –
CCCC(O)(c1ccc(Cl)cc1)C(CN1CCOCC1)c1ccccc1 (stereo not given) | – | – | · | – | – | – | ·
CCCn1c(SCC(=O)Nc2cc(C(=O)O)ccc2C)nc2sc3c(c2c1=O)CCC3 | – | – | · | – | – | – | ·
C/C(=N/NC(=O)c1ccc(-c2ccccc2)cc1)c1cc(O)cc(O)c1 | – | – | – | – | – | – | ·
COc1ccc2c(c1)C(=O)N1[C@H]3c4cc(C)ccc4OC[C@@H]3[C@H](c3ccccc3)[C@]1(C)C(=O)N2 | – | 73.3 | – | – | – | · | –
CCOc1ccc(S(=O)(=O)N(C(=O)c2ccco2)c2cc3sc(=O)oc3c3ccccc23)cc1 | 11.1 | 50.8 | – | – | – | – | –
O=[N+]([O-])c1ccc(N=Nc2c(O)[nH]c3ccc(F)cc23)cc1 | – | – | – | – | – | – | ·
Cc1cn(CC(=O)NCC(c2ccccc2)c2ccccc2)c(=O)[nH]c1=O | – | – | · | – | – | · | ·
